From PubChem BioAssay AID1851 (National Center for Advancing Translational Sciences (NCATS), 2009)
Hit rate of the full screen: of about 16,000 compounds, about 2,600 (16%) were called active. Not shown: some 20% with an inconclusive outcome. The call rests on the fitted dose curve; in most records, active means well fitted curve in the direction sought with a large enough effect; inconclusive means small, poorly fitted or top-dose-only effect, or effect the other way; inactive means no such curve, though single readings can be large or run the other way. Only a sample is shown.
On the % scale 0 is the no-effect control and ±100 the full control effect.

These compounds were tested against Cytochrome P450 2D6 (Homo sapiens) (UniProt P10635) (assay: Cytochrome panel assay with activity outcomes). Settings: recombinant CYP, pro-luciferin dealkylation, luminescence, p450-cyp2d6; series mostly up to 57.1 µM.
Cytochrome P450 2D6 (Homo sapiens), sequence (P10635 whole entry, looked up): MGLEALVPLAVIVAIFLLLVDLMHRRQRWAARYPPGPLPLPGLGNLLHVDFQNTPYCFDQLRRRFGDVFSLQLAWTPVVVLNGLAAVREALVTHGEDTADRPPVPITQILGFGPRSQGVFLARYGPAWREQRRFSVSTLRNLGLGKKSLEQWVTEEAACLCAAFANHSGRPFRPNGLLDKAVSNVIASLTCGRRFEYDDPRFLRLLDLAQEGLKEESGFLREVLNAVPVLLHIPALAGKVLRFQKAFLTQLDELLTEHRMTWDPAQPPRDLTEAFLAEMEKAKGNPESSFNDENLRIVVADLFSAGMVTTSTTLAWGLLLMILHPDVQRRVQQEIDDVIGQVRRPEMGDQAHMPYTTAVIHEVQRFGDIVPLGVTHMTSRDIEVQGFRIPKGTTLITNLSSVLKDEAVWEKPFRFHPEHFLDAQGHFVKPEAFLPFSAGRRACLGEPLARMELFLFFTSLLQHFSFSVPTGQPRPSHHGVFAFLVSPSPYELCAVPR
`O=C(Nc1nccs1)c1sc2cc(Cl)ccc2c1Cl` was tested, and the AC50 was “inactive”. `COc1cc(NC(=O)c2cc3ccccc3o2)c(OC)cc1Br` was tested, and the AC50 was “inactive”. For `COCCN1C(=O)C(=O)/C(=C(/O)c2cccc(OC)c2)C1c1ccc(C)o1` (centres undefined), the AC50 was “inactive”. In the case of `CC(C)CC(=O)N1CCC(O)(CS(=O)(=O)Cc2ccc(Cl)cc2)CC1`, the AC50 is reported as “inactive”. With `Nc1ccccc1C#Cc1ccccc1` the AC50 was “inactive”. For `Cc1[nH]nc(Nc2ccccc2)c1[N+](=O)[O-]`, the AC50 was 10 µM (active). For `Cc1cc[n+](CC(=O)Nc2cc(C(F)(F)F)ccc2Cl)cc1`, the AC50 was 0.224 µM (active). For `NCCSCCC(=O)O`, the activity, negative = inhibition was -2.86% [at 11.4 µM] (inactive). In the case of `COc1ccccc1CN1CCC2(CC1)CCN(C(=O)c1ccco1)CC2`, the AC50 is reported as 12.6 µM (active). With `OC[C@@H]1O[C@@H](O)[C@H](N=Cc2ccc3c(c2)OCO3)[C@@H](O)[C@@H]1O` the activity, negative = inhibition was 0.161% [at 11.4 µM] (inactive). In the case of `N[C@@H](Cc1nn[nH]n1)C(=O)O`, the activity, negative = inhibition is reported as 7.47% [at 11.4 µM] (inactive). `Clc1ccccc1-c1cc(NCCN2CCOCC2)ncn1` was tested, and the AC50 was “inactive”. `CC(C)c1ccc(O)c(NC(=O)c2ncn[nH]2)c1` was tested, and the AC50 was “inactive”. For `CCOc1cccc(CNCCNC(=O)c2nonc2N)c1`, the AC50 was 2.24 µM (active). With `O=S(=O)(N/N=C\c1ccc2c(c1)OCO2)c1ccc(Cl)cc1` the AC50 was 7.94 µM (active). `CC(C)NC(=O)N1CC2(CCN(C(=O)c3ccncc3)CC2)C1` was tested, and the AC50 was “inactive”. For `N/C(=N\OC(=O)c1cc(-c2ccccc2)nc2ccccc12)c1ccc(Cl)cc1`, the AC50 was “inactive”. `COC(=O)[C@@]1(Cc2ccc(F)cc2)[C@H]2c3cc(C(=O)N4CCCC4)n(Cc4ccc(Cl)c(C(F)(F)F)c4)c3C[C@H]2CN1C(=O)c1ccccc1` was tested, and the AC50 was “inactive”. For `COc1cc(/C=C(\C#N)C(N)=O)cc(CSc2nc3ccccc3s2)c1O`, the AC50 was 0.0251 µM (active). In the case of `CCCCOC(=O)CSc1nnc(-c2cc(OC)c(OC)c(OC)c2)o1`, the AC50 is reported as “inactive”. In the case of `N#Cc1cccc(NC(=O)N2CC[C@@]3(CCCN(C(=O)c4ccncc4)C3)C2)c1`, the AC50 is reported as “inactive”. In the case of `COc1ccc(N(CC(=O)NCc2cccc(OC)c2)S(=O)(=O)c2c(C)noc2C)cc1`, the AC50 is reported as 14.1 µM (active). `CCOc1ccc(-n2c(N)c(C(=O)NCc3cccnc3)sc2=S)cc1` was tested, and the AC50 was “inactive”. In the case of `NC(=O)CN1CCOCCOCCOCCOCCOCC1`, the AC50 is reported as “inactive”. For `CCOC(=O)c1c(C)nc2c(c1-c1ccccc1)C(=O)CC(C)(C)C2`, the AC50 was “inactive”. `CCCN(CCC)CCCNC(=O)CS(=O)Cc1nc(-c2ccc(OC)c(OC)c2)oc1C` (centres undefined) was tested, and the AC50 was 5.01 µM (active). In the case of `N[C@@H]1CONC1=O`, the AC50 is reported as “inactive”. For `COc1ccc(CNc2nc(-c3ccc(C(=O)N(C)C)cc3)nc3ccccc23)c(OC)c1`, the AC50 was “inactive”. `CCCn1c2c(c(O)c(C(=O)NCc3ccccc3)c1=O)CCCC2` was tested, and the AC50 was 10 µM (active). For `COc1cccc([C@@H]2Oc3ccc(OC)cc3/C(=N/OC[C@@H](C)[C@H](OCc3ccccc3)C(C)C)[C@@H]2O)c1`, the activity, negative = inhibition was 0.0498% [at 11.4 µM] (inactive). In the case of `Cc1ccc(NC2c3ncccc3C(=O)N2Cc2ccc(F)cc2)cc1` (centres undefined), the AC50 is reported as “inactive”. With `CC1=NN(c2ccccc2)C(=O)C1` the AC50 was “inactive”. In the case of `COc1ncc2ncc(=O)n(CCC#N)c2n1`, the AC50 is reported as “inactive”. In the case of `CC(C)Cn1c(-c2ccc(Cl)cc2)cnc1SCC(=O)N1CCOCC1`, the AC50 is reported as “inactive”. With `CCN(CC)S(=O)(=O)c1cc(C(=O)Nc2ccncc2)ccc1Cl` the AC50 was 2.24 µM (active). With `CCCn1nc2cc(C(=O)NCCc3ccc(C)cc3)ccc2c1OCC` the AC50 was 3.55 µM (active). With `CCn1ccc(C(=O)NC2=C(C#N)CCC2)n1` the AC50 was “inactive”. For `N[C@H](C(=O)O)c1cccc(O)c1`, the AC50 was “inactive”. `CC1=N[C@@](C)(COC(=O)[C@]2(C)N[C@](C)(CO)CO2)COC1=O` was tested, and the activity, negative = inhibition was 10% [at 11.4 µM] (inactive). For `Cc1nc(SCC(=O)NCCc2ccc(Cl)cc2)nc(C)c1C`, the AC50 was 3.55 µM (active). In the case of `O=C(NC(=S)Nc1ccc(C(=O)N2CCOCC2)cc1)c1ccc([N+](=O)[O-])cc1`, the AC50 is reported as “inactive”. For `CCCN(CCC)CCCNC(=O)c1cc2cc3ccc(OC)cc3nc2o1`, the AC50 was “inactive”. In the case of `COCCNC(=O)c1onc(CSc2ccc(Cl)cc2)c1C(=O)O`, the AC50 is reported as “inactive”. For `Fc1cccc(CSc2ncnc3c2ncn3[C@H]2CCCS2)c1`, the activity, negative = inhibition was 8.45% [at 11.4 µM] (inactive). With `Cc1ccc(C(=O)NC(=S)Nc2ccc3c(c2)OCCO3)c(C)c1` the AC50 was “inactive”. In the case of `Cc1ccc(-n2c(=O)[nH]cc(C(=O)N3CCc4ccccc43)c2=O)cc1`, the AC50 is reported as “inactive”. With `CCn1c(SCc2ccc(Cl)cc2Cl)nc2nc3c(cc2c1=O)CCCC3` the AC50 was 1.26 µM (active). `O=C(NCC(c1cccs1)N1CCOCC1)c1ccco1` (centres undefined) was tested, and the AC50 was “inactive”. For `COc1ccc(-n2cnnc2)cc1`, the AC50 was “inactive”. For `CCOC(=O)/C(C#N)=C1/C=CN(C)C=N1`, the AC50 was “inactive”. For `Cc1ccnc(N2C(=O)C3C4CC(C(Br)C4Br)C3C2=O)c1` (centres undefined), the AC50 was “inactive”. For `O=[N+]([O-])c1cccnc1N1CCOCC1`, the AC50 was “inactive”. `COc1ccc(-c2nc(-c3cccc(C)c3)nc(N3CCN(C)CC3)c2C#N)cc1` was tested, and the AC50 was “inactive”. In the case of `Cn1c(CNS(=O)(=O)c2ccc(Cl)cc2)n[nH]c1=S`, the AC50 is reported as “inactive”. For `COc1ccc(-n2c(=O)c(-c3ccc(Cl)cc3)nc3cnc(N4CCNCC4)nc32)cc1`, the AC50 was “inactive”. For `Cc1ccc(C(C2C(=O)CC(C)(C)CC2=O)C2C(=O)CC(C)(C)CC2=O)s1`, the AC50 was “inactive”. `O=S(=O)(Nc1ccc(Cc2ccncc2)cc1)c1cccs1` was tested, and the AC50 was 0.355 µM (active). For `CNC(=S)N1CCN(c2cccc(OC)c2)CC1`, the AC50 was “inactive”. `CCC(CC)C(=O)Nc1cccc(/C(C)=N\NC(=O)c2ccc(C)s2)c1` was tested, and the AC50 was “inactive”. In the case of `CCc1ccc2c(-c3cccc(Cl)c3)nc(=O)n(CC)c2n1`, the AC50 is reported as “inactive”. In the case of `O=C(O)C1(Nc2ccc(Cl)cc2)CCCC1`, the activity, negative = inhibition is reported as 7.94% [at 11.4 µM] (inactive). With `O=C(c1ccncc1)N1CCC2(CC1)CN(c1ccc(-c3ccccc3)cc1)C2` the AC50 was “inactive”. For `Cn1c(CN2CCCC2)nc2cc(NC(=O)C3CCCCC3)ccc21`, the AC50 was “inactive”. With `C#CCCCO/N=C1/C[C@@H](O)[C@@H](O)[C@@H]2[C@@H]3C(=O)N(CCC(=O)OCC)C(=O)[C@H]3CC[C@H]12` the activity, negative = inhibition was 5.95% [at 11.4 µM] (inactive). `CCc1cccc2c3c([nH]c12)[C@@](CC)(CC(=O)O)OCC3` was tested, and the activity, negative = inhibition was 8.03% [at 25.6 µM] (inactive). In the case of `CC(=O)NCCNc1ncnc2ccc(-c3ccccc3Cl)cc12`, the AC50 is reported as 15.8 µM (active). With `Cc1ccccc1C(=O)c1c[nH]c(C(=O)NCC2CCCO2)c1` (centres undefined) the AC50 was “inactive”. `CC(C)(C(=O)c1cccnc1)c1cccnc1` was tested, and the AC50 was “inactive”. In the case of `CC(C)NNC(=O)c1ccncc1`, the AC50 is reported as “inactive”. For `c1ccc2c(c1)-c1nc3ccccc3cc1[C@H]2N1CCOCC1`, the activity, negative = inhibition was -4.83% [at 11.4 µM] (inactive). In the case of `Cc1ccccc1S(=O)(=O)Oc1ccccc1C(=O)Oc1ccccc1`, the AC50 is reported as “inactive”. In the case of `Cc1ccc(C2NC(c3ccc(C)cc3)C(C)C(=NO)C2C)cc1` (centres undefined), the AC50 is reported as 0.562 µM (active). In the case of `O=C(O)c1nn(-c2ccc(Cl)cc2)c2c1C(=O)c1ccccc1C2=O`, the activity, negative = inhibition is reported as -7.18% [at 11.4 µM] (inactive). For `CN(C)C(=O)c1ccc(-c2cncnc2Nc2ccccc2)cc1`, the AC50 was “inactive”. In the case of `COc1ccc(C(=O)Nc2ccc3c(c2)nc(CN2CCN(C(C)=O)CC2)n3C)cc1`, the AC50 is reported as “inactive”. For `CO[C@@H](C(C)C)[C@@H](C)[C@@H]1OC(=O)C[C@@H]1O`, the activity, negative = inhibition was -14.8% [at 11.4 µM] (inactive). For `CCCC(C(=O)Nc1nccs1)c1ccccc1` (centres undefined), the AC50 was 25.1 µM (active). `N=C(N)SCc1cccc(-c2nc3ccccc3c(=O)o2)c1` was tested, and the activity, negative = inhibition was 6.52% [at 11.4 µM] (inactive). `O=C(Nc1cccc(OC(=O)c2ccco2)c1)c1ccco1` was tested, and the AC50 was “inactive”. For `COc1ccc(C2N(c3ccccn3)C(=O)C3CCCN32)c(OC)c1` (centres undefined), the AC50 was “inactive”. In the case of `OC[C@@H](O)COc1cccc2ccccc12`, the AC50 is reported as “inactive”. For `O=C(Oc1ccccc1)N1CCC2(CC1)CN(c1ccccc1)C2`, the AC50 was “inactive”. With `Nc1c(-c2cccs2)cnn1-c1nc(-c2ccc(F)cc2)cs1` the AC50 was “inactive”. In the case of `N#CCCn1c(=O)c(CCc2ccccc2)nc2cnc(Nc3ccccc3)nc21`, the AC50 is reported as “inactive”. For `COc1ccc(CN2C(=O)CN(C3CCCCCC3)C(=O)C2c2ccc(OC)c(OC)c2)cc1` (centres undefined), the AC50 was “inactive”. With `Cc1ccc(C(=O)Nc2ccc(Cc3ccncc3)cc2)cc1[N+](=O)[O-]` the AC50 was 1.41 µM (active). In the case of `Cc1ccc(-c2ccc(/C=N\NC(=O)c3cc4c(ccc5ccccc54)o3)o2)cc1[N+](=O)[O-]`, the AC50 is reported as “inactive”. In the case of `CCCCCCCCCCCCCCCCCCc1ccc(C(=O)/C=C\C(=O)O)cc1`, the AC50 is reported as “inactive”. In the case of `CCOC(=O)N/N=C1/C[C@@H](O)[C@@H](O)[C@@H]2[C@@H]3C(=O)N([C@@H](C)c4ccccc4)C(=O)[C@H]3CC[C@@H]12`, the activity, negative = inhibition is reported as 0.427% [at 11.4 µM] (inactive). In the case of `NS(=O)(=O)c1ccc(N=Nc2cc3ccccc3c(C(=O)O)c2O)cc1`, the activity, negative = inhibition is reported as 4.38% [at 11.4 µM] (inactive). With `CO[C@H]1COC(=O)[C@H](Cc2ccccc2)NC(=O)C/C=C\[C@@H](C)[C@H](OC)COC(=O)C/C=C\[C@@H]1C` the activity, negative = inhibition was 11.3% [at 11.4 µM] (inactive). With `Cc1cc(NC(=O)CCN2C(=O)C3C4CCC(C4)C3C2=O)c(C)cc1Br` (centres undefined) the AC50 was “inactive”. `Cc1nc(S(=O)(=O)NC2CCCCC2)c(C#N)c(C)c1Cl` was tested, and the AC50 was “inactive”. For `Cc1cc(C)c(-c2noc(C(=O)OC(C)(C)C)c2C(=O)OC(C)(C)C)c(C)c1`, the AC50 was “inactive”.
